# Target: Shiga toxin 2 (Escherichia coli O157:H7) (UniProt P09385+P09386)
# Experiment: E. coli 0.157:H7 Shiga Toxin SOP - stx2 screening assay
# Type: functional
# Set-up: scale not given: direction of the effect not stated beside the values
# Conditions: 30 µM
row,Compound,Percent Effect [%]
1,CCn1c(CN2CCCN(C(=O)OC)CC2)nc2c(F)cccc21,36.3
2,Nc1ncc2c(n1)CN(C1CCCC1)C2=O,-55.7
3,COCCC(=O)N1CC[C@@H](N(C)C)[C@@H]1Cc1ccccc1,2.6
4,O=C(CCn1cnnc1)N1CCCC(c2ncc[nH]2)C1 (centres undefined),-29.4
5,Cc1nnc(NC(=O)NCc2cc(F)cc(F)c2)s1,29.7
6,O=C(NCCN1CCC(c2cccs2)CC1)Nc1cccs1,-125
7,Fc1ccc(CN2CCCN(Cc3cscn3)CC2)cc1,2.42
8,CNc1nc2c(s1)C(c1cccc(F)c1F)CC(=O)N2 (centres undefined),3.28
9,CC(C)CN1CCC(c2nc3c([nH]2)CC(C)(C)CNC3=O)C1 (centres undefined),-12.2
10,CCOc1cc(CNC(=O)N2CCC(Cc3cnn(C)c3)C2)ccn1 (centres undefined),2.76
11,CC(C)N1CCC(Cc2cc(-c3ccccc3C(=O)O)ncn2)CC1,8.23
12,Cc1noc(C)c1CNC(=O)c1ccc(NC2CC2)nc1,13.4
13,CC(C)Cc1noc(CN(C)C(=O)C2COc3ccccc3C2)n1 (centres undefined),-46.4
14,CCN(CC)S(=O)(=O)N1CCCC(c2cccc(C(=O)O)c2)C1 (centres undefined),9.71
15,Cc1csc(C2CCCN(C(=O)c3cnc[nH]3)C2)n1 (centres undefined),16.6
16,COCCC(=O)N1CCC(c2noc3nc(C)cc(C(F)(F)F)c23)CC1,8.3
17,Cc1nc(C)n(CC2CN(CC(=O)Nc3nccs3)CCO2)n1 (centres undefined),0.609
18,Cc1nn(C)c(C)c1NC(=O)CN1CCc2c(nc(C3CC3)n2C)C1,-17.4
19,Cn1cnc2c1C(COCC1CC1)CN(Cc1ccc3c(c1)OCO3)C2 (centres undefined),-23.1

# Reference: ChEMBL document CHEMBL3988442, “University of Dundee, Small-Polar-MMV Screening Library” (2021)
